Our source for the composite z-score and z-score values is PubChem BioAssay.

SMILES strings stand for the structures. Active and inactive are the calls of the source. Unless noted, the rule behind the calls is not given here.

Assay [1] relates to XIP peptide (Xip251-270) binding. Description: small-molecule binders of XIP peptide, primary screen, biochemical, small-molecule microarray, fluorescence 635/667 nm, 0.1 µg/mL protein (AID 1182). To be noted: fluorescent protein binding, 635 nm, higher = more signal, called active from +8 up or from −8 down.
The next assay concerns XIP peptide (Xip251-270). Description: small-molecule binders of XIP peptide, primary screen, biochemical, small-molecule microarray, fluorescence 635/667 nm, 0.5 µg/mL protein (AID 1183). The conditions noted are these: small-molecule microarray binding, fluorescence 635 nm; higher = more signal.
Assay [2] can be described thus: Plasmodium falciparum growth inhibition, primary screen, strain 3D7, DAPI fluorescence, 100 nL (AID 1184).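 Note: parasites grown inside human red blood cells in medium with human serum.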 To be noted: P. falciparum 3D7 growth, 3 d, higher = more signal.
Assay [3] addresses Homeobox protein Hox-A13 (Mus musculus) (UniProt Q62424). Kind of assay: inhibitors of HoxA13-DNA binding, primary screen, biochemical, fluorescence polarization, labeled oligonucleotide (AID 1185). The conditions noted are these: 15 min, higher = more signal, called active from +8 up or from −8 down. For orientation: Fluorescence polarisation rises when a labelled molecule tumbles more slowly, as on binding a larger partner.

A short description of assay [4]: inhibitors of hydroxyurea-induced Chk1 phosphorylation, primary screen, imaging, HeLa, phospho-Chk1 antibody, percent positive cells (AID 1186). To be noted: hydroxyurea-induced phospho-Chk1 immunofluorescence imaging, higher = more signal.
Assay [5] in a line: inhibitors of hydroxyurea-induced Chk1 phosphorylation, primary screen, imaging, HeLa, phospho-Chk1 nuclear intensity (AID 1187). To be noted: hydroxyurea-induced phospho-Chk1 immunofluorescence imaging, higher = more signal.

Sequence of Homeobox protein Hox-A13 (Mus musculus) (Q62424 whole entry, looked up): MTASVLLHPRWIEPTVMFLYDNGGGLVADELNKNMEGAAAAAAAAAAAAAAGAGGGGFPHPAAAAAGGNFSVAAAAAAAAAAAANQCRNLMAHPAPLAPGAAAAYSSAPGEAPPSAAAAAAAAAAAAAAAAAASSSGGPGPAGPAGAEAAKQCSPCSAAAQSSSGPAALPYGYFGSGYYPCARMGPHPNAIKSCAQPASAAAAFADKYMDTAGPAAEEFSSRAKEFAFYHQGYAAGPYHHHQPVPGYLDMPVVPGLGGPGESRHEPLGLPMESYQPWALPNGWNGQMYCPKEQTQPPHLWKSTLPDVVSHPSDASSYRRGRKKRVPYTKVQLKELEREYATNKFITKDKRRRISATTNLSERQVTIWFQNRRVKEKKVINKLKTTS

For the compound `CN1C(=O)C2C=CC(C(O)C3CC=CCC3)N(NC(=O)OC(C)(C)C)C2C1=O` (stereo unspecified), the composite z-score was 0.947 (inactive) in assay [1] and 0.539 with XIP peptide (Xip251-270). The z-score was 0.849 in assay [2], -2.05 (inactive) in assay [3], 0.867 (inactive) in assay [4] and 0.509 (inactive) in assay [5].

With `CC(C)N1C(=O)[C@@]2(Cc3ccccc31)c1ccccc1C(=O)N(C1CCCCC1)[C@H]2c1ccc(CO)cc1`, the values for the composite z-score (in assay [1]; with XIP peptide (Xip251-270)) were -0.091 (inactive) and 0.709, respectively. The z-score was -0.288 in assay [2], -0.666 (inactive) in assay [3], -0.0292 (inactive) in assay [4] and 0.029 (inactive) in assay [5].

Take `CCCCN1CC=CC23O[C@@H]4C=CCOC(=O)[C@@H]4[C@H]2C(=O)N(CCCCCO)[C@@H]3C1=O` (stereo partly specified): the composite z-score in assay [1] is -0.338 (inactive); in the assay with XIP peptide (Xip251-270), 0.0889. Further, the z-score in assay [2] was -0.198; in assay [3] it was -3.39 (inactive); in assay [4], -0.0035 (inactive); in assay [5], -0.504 (inactive).

Consider `C=C(CCCC)C(=O)CC[C@@H](OC(=O)c1cccnc1)c1ccc(CO)o1`, for which the composite z-score was 0.67 (inactive) in assay [1] and 0.561 with XIP peptide (Xip251-270). In addition, the z-score is -0.46 in assay [2], -4.35 (inactive) in assay [3], 0.575 (inactive) in assay [4] and -0.023 (inactive) in assay [5].

Turning to `CC(=O)n1cc(C(O)C2C=CC3C(=O)N(C)C(=O)C3N2Nc2ccccc2)c2ccccc21` (stereo unspecified), the results for the composite z-score (in assay [1]; with XIP peptide (Xip251-270)) were 0.144 (inactive) and 0.383, respectively. Moreover, the z-score in assay [2] is 0.413; in assay [3], -3.76 (inactive); in assay [4] it was -0.47 (inactive); in assay [5], -0.987 (inactive).

Consider `COc1ccc([C@H]2C[C@H]3C(Br)=C[C@@H]2C(=O)[C@]32CO2)cc1`, for which the composite z-score in assay [1] was -0.244 (inactive); with XIP peptide (Xip251-270) it was -0.22. For the same compound, the z-score in assay [2] was -0.518; in assay [3] it was -0.444 (inactive); in assay [4] it was 0.0297 (inactive); in assay [5] it was -0.237 (inactive).

Regarding `C=CCOC(=O)[C@@H]1[C@H]2C(=O)O[C@H](c3ccccc3)[C@H](c3ccccc3)N2[C@H](c2ccc(OCCOC(=O)[C@@H]3C[C@@H]4C(=O)N5CCC[C@H]5C(=O)N4[C@@H]3c3ccc(O)cc3)cc2)[C@@]12C(=O)Nc1ccc(I)cc12`, the figures for the composite z-score (in assay [1]; in the assay on XIP peptide (Xip251-270)) were 0.393 (inactive) and 0.533, respectively. The z-score in assay [2] is -1.85; in assay [3], 1.38 (inactive); in assay [4], -0.946 (inactive); in assay [5], -0.3 (inactive).

Regarding `CC(=O)NCCCC[C@@H]1NC(=O)[C@@H]2C[C@H](C(=O)NCCCCCCNC(=O)CS)[C@H](c3cccc(OCCO)c3)N2C1=O`, the values for the composite z-score (in assay [1]; with XIP peptide (Xip251-270)) were 0.732 (inactive) and 0.669, respectively. The z-score in assay [2] is -0.523; in assay [3], -4.5 (inactive); in assay [4] it was -0.223 (inactive); in assay [5], -0.0198 (inactive).

Take `C=CC[C@@]1(C(N)=O)N=C(c2ccc(OCCCO)cc2)O[C@@H]1c1ccccc1CN=[N+]=[N-]`: the composite z-score in assay [1] was 1.06 (inactive); in the assay on XIP peptide (Xip251-270), 0.843. The z-score in assay [2] was -1.7; in assay [3] it was -3.93 (inactive); in assay [4], 0.586 (inactive); in assay [5] it was 1.16 (inactive).

Consider `[N-]=[N+]=Nc1ccccc1[C@H]1OC(c2ccc(OCCCO)cc2)=N[C@@]1(Cc1ccccc1)C(=O)O`, for which the composite z-score in assay [1] was 0.387 (inactive); with XIP peptide (Xip251-270), 0.686. Also, the z-score in assay [2] is -1.23; in assay [3] it was -5.18 (inactive); in assay [4] it was -0.48 (inactive); in assay [5], -0.822 (inactive).

Turning to `CN(C)CCCNC(=O)[C@@]1(c2ccc([N+](=O)[O-])cc2)CC(=O)N(C2CCCCC2)[C@@H]1c1ccc(CO)cc1`, the composite z-score is -0.209 (inactive) in assay [1] and -0.0124 in the assay with XIP peptide (Xip251-270). The z-score was -1.11 in assay [2], -0.842 (inactive) in assay [3], -0.196 (inactive) in assay [4] and -0.495 (inactive) in assay [5].

On to `O=C1C2C=CC(C(O)C3CCCCC3)N(Nc3ccc([N+](=O)[O-])cc3)C2C(=O)N1c1ccccc1` (stereo unspecified), for which the results for the composite z-score (in assay [1]; in the assay on XIP peptide (Xip251-270)) were -0.375 (inactive) and 0.526, respectively. Also, the z-score in assay [2] was -1.5; in assay [3], -2.33 (inactive); in assay [4], -0.0882 (inactive); in assay [5] it was -0.177 (inactive).

Turning to `C[C@@]1([C@@H](NC(=O)c2ccccc2)c2ccc(-c3ccccc3)cc2)C[C@H]1C1CCCCC1`, the composite z-score in assay [1] was 0.192 (inactive); with XIP peptide (Xip251-270), -1.44. The z-score in assay [2] is -0.206; in assay [3], -0.0623 (inactive); in assay [4], 0.664 (inactive); in assay [5], -0.296 (inactive).

As to `COc1cc2c(cc1O)C=[N+](Cc1cccc(OC(F)(F)F)c1)CC2`, the composite z-score was -0.103 (inactive) in assay [1] and 0.0686 in the assay with XIP peptide (Xip251-270). The z-score in assay [2] is -1.94; in assay [3] it was -3.45 (inactive); in assay [4], -0.0564 (inactive); in assay [5], -0.707 (inactive).

Regarding `O=C1c2ccccc2[C@](Cc2ccccc2I)(C(=O)NC2CC2)[C@H](c2ccc(CO)cc2)N1Cc1ccccc1`, the composite z-score in assay [1] was 0.534 (inactive); in the assay on XIP peptide (Xip251-270), 0.63. Also, the z-score in assay [2] is -0.35; in assay [3], -5.1 (inactive); in assay [4], 0.0675 (inactive); in assay [5], -0.345 (inactive).

With `CCCC[C@@H]1C[C@H]1[C@@H](NC(=O)c1ccco1)c1ccc(Cl)cc1`, the composite z-score in assay [1] is 0.593 (inactive); in the assay with XIP peptide (Xip251-270) it was -0.111. Moreover, the z-score in assay [2] is -0.727; in assay [3], -3.18 (inactive); in assay [4], -0.522 (inactive); in assay [5], -0.995 (inactive).

Consider `CCCCc1cn(C[C@H](Cc2ccccc2)NC(=O)N[C@H](CO)CCc2oc(C(C)=O)c(C(=O)OC)c2C(=O)OC)nn1`, for which the composite z-score in assay [1] was 0.703 (inactive); in the assay on XIP peptide (Xip251-270) it was 0.512. For the same compound, the z-score in assay [2] was -1.92; in assay [3], -4.73 (inactive); in assay [4] it was -0.185 (inactive); in assay [5] it was -0.228 (inactive).

As to `COCCOC(=O)N1C(=O)[C@@]2(c3ccccc31)[C@H](c1ccccc1OCCO)N1[C@H](c3ccccc3)[C@H](c3ccccc3)OC(=O)[C@H]1[C@@H]2C(=O)Nc1nc2ccccc2s1`, the composite z-score in assay [1] was 0.219 (inactive); in the assay on XIP peptide (Xip251-270) it was 0.823. Besides, the z-score in assay [2] is -0.697; in assay [3], 0.922 (inactive); in assay [4], 0.002 (inactive); in assay [5], 0.122 (inactive).

`COC(=O)[C@@]1(Cc2ccccc2)[C@H]2c3cc(C(=O)N4CCCC4)n(Cc4nc5ccccc5[nH]4)c3C[C@H]2CN1C(=O)c1ccccc1`: the values for the composite z-score (in assay [1]; in the assay on XIP peptide (Xip251-270)) were 1.33 (inactive) and 0.213, respectively. Besides, the z-score in assay [2] was -1.65; in assay [3], -3.97 (inactive); in assay [4], -1.01 (inactive); in assay [5], -0.881 (inactive).

As for `O=C(NCc1ccccc1)[C@@]1(Cc2ccccc2)N=C(c2ccc(OCCCO)cc2)O[C@H]1c1ccccc1`, the composite z-score in assay [1] is 1.46 (inactive); in the assay on XIP peptide (Xip251-270), 0.684. The z-score is -2.39 in assay [2], -1.7 (inactive) in assay [3], -0.306 (inactive) in assay [4] and 0.0631 (inactive) in assay [5].

With `N#Cc1ccc(NN2C(C(O)c3c(F)cccc3Cl)C=CC3C(=O)N(c4ccccc4)C(=O)C32)cc1` (stereo unspecified), the values for the composite z-score (in assay [1]; with XIP peptide (Xip251-270)) were 0.817 (inactive) and 0.748, respectively. The z-score was -0.677 in assay [2], 0.238 (inactive) in assay [3], 0.0345 (inactive) in assay [4] and 0.0457 (inactive) in assay [5].

Take `CC1CC/C=C\[C@H]2OC34C=CCN(C(C)(C)C)C(=O)[C@H]3N(CCCCCCO)C(=O)[C@@H]4C2C(=O)O1` (stereo partly specified): the composite z-score was 1.87 (inactive) in assay [1] and -0.512 with XIP peptide (Xip251-270). In addition, the z-score in assay [2] was 0.621; in assay [3], -4.21 (inactive); in assay [4], -0.82 (inactive); in assay [5], 0.193 (inactive).

For the compound `CCOC(=O)C1=CCC(c2ccccc2)N(S(=O)(=O)CC[Si](C)(C)C)C1` (stereo unspecified), the values for the composite z-score (in assay [1]; in the assay on XIP peptide (Xip251-270)) were -0.0447 (inactive) and 0.113, respectively. For the same compound, the z-score in assay [2] was -0.391; in assay [3], -2.31 (inactive); in assay [4] it was -0.262 (inactive); in assay [5], 0.0088 (inactive).

With `CC(C)C[C@@H]1NC(=O)[C@H]2C[C@@H](C(=O)NCCCCCCN(C)C)[C@@H](c3ccc(O)cc3)N2C1=O`, the composite z-score was 1.2 (inactive) in assay [1] and 0.876 in the assay on XIP peptide (Xip251-270). The z-score in assay [2] is 1.26; in assay [3] it was -1.57 (inactive); in assay [4], 0.731 (inactive); in assay [5], 0.387 (inactive).

Regarding `CCCCN1CC=CC23O[C@@H]4/C=C\CCC(C)OC(=O)C4[C@H]2C(=O)N(CCCCCO)[C@@H]3C1=O` (stereo partly specified), the composite z-score in assay [1] is -0.725 (inactive); with XIP peptide (Xip251-270), 0.552. Further, the z-score was -0.232 in assay [2], -4.53 (inactive) in assay [3], -0.795 (inactive) in assay [4] and -0.518 (inactive) in assay [5].

In the case of `C=CCOC(=O)[C@H]1[C@@H]2C(=O)O[C@@H](c3ccccc3)[C@@H](c3ccccc3)N2[C@@H](c2ccc(OCCOC(=O)[C@H]3C[C@H]4C(=O)N[C@@H](CC(C)C)C(=O)N4[C@H]3c3ccc(O)cc3)cc2)[C@]12C(=O)Nc1ccc(I)cc12`, the values for the composite z-score (in assay [1]; in the assay on XIP peptide (Xip251-270)) were 0.626 (inactive) and 0.75, respectively. The z-score was -0.061 in assay [2], 6.65 (inactive) in assay [3], 0.293 (inactive) in assay [4] and 0.198 (inactive) in assay [5].
